# In all, about 140,000 sequences were measured (“enrichment ratio after two sorts for PhoP signalling”: median about 0, highest 2% from about 11 on). The full list was thinned out, with the highest values kept by preference.
# B1: PhoQ; a variant is named by its letters at X, in order, P23837 (parent)
# chain: MKKLLRLFFPLSLRVRFLLATAAVVLVLSLAYGMVALIGYSVSFDKTTFRLLRGESNLFYTLAKWENNKLHVELPENIDKQSPTMTLIYDENGQLLWAQRDVPWLMKMIQPDWLKSNGFHEIEADVNDTSLLLSGDHSIQQQLQEVREDDDDAEMTHSVAVNVYPATSRMPKLTIVVVDTIPVELKSSYMVWSWFIYVLSANLLLVIPLLWVAAWWSLRPIEALAKEVRELEEHNRELLNPATTRELTSLVRNLNRLLKSERERYDKYRTTLTDLTHSLKTPLXXLQXXLRSLRSEKMSVSDAEPVMLEQISRISQQIGYYLHRASMRGGTLLSRELHPVAPLLDNLTSALNKVYQRKGVNISLDISPEISFVGEQNDFVEVMGNVLDNACKYCLEFVEISARQTDEHLYIVVEDDGPGIPLSKREVIFDRGQRVDTLRPGQGVGLAVAREITEQYEGKIVAGESMLGGARMEVIFGRQHSAPKDE
# Variants of: B1
# Assay: enrichment ratio after two sorts for PhoP signalling (ratio (wild type AVST 3.29)); higher = more functional
# Conditions: with PhoP (E. coli)
row,Variant,enrichment ratio
1,KSMI,≤ 0.25
2,TSMW,≤ 0.25
3,FSMV,9.33
4,TSMI,23
5,TSMV,19.3
6,KSMV,≤ 0.25
7,RCKQ,≤ 0.25
8,VMWK,≤ 0.25
9,AQIM,2.44
10,MGFA,3.62
11,MGNS,≤ 0.25
12,MGWC,32.1
13,QRLC,≤ 0.25
14,MGDY,≤ 0.25
15,MGFS,2.82
16,MGFC,14.4
17,MLWC,≤ 0.25
18,MGLC,19.1
19,IHNL,≤ 0.25
20,VPHV,≤ 0.25
21,QVMI,≤ 0.25
22,QDPG,≤ 0.25
23,LMRT,≤ 0.25
24,HNWM,≤ 0.25
25,PLAN,≤ 0.25
26,NSAN,≤ 0.25

row,Variant,enrichment ratio
1,SLAN,13.8
2,SIWN,4.21
3,SFAN,≤ 0.25
4,KSAN,≤ 0.25
5,SIAN,22.8
6,TLAN,12.5
7,SSAN,12.6
8,KYAN,≤ 0.25
9,SRAN,≤ 0.25
10,VLAN,≤ 0.25
11,AYNP,≤ 0.25
12,MNQS,≤ 0.25
13,QHYQ,≤ 0.25
14,KQAN,≤ 0.25
15,SAAN,11.7
16,SAQN,≤ 0.25
17,IPYG,≤ 0.25
18,MDSP,1.12
19,NDLM,≤ 0.25
20,YTWY,≤ 0.25
21,MMWF,≤ 0.25
22,TTWY,14
23,MTWF,11.8
24,MPWY,≤ 0.25
25,LTWY,2.54
26,YTWF,≤ 0.25

row,Variant,enrichment ratio
1,MTWI,10.2
2,MTWY,21.6
3,REII,≤ 0.25
4,QNIY,≤ 0.25
5,RKGF,≤ 0.25
6,RLAG,≤ 0.25
7,LLSD,≤ 0.25
8,KHVD,≤ 0.25
9,WVTG,≤ 0.25
10,WRYK,≤ 0.25
11,DWAR,≤ 0.25
12,DQSP,≤ 0.25
13,HHVS,≤ 0.25
14,HLFA,≤ 0.25
15,AIAG,12.5
16,TIFG,≤ 0.25
17,TIAG,21.3
18,AKAG,≤ 0.25
19,KKAG,≤ 0.25
20,WIAG,≤ 0.25
21,EQNT,≤ 0.25
22,MHNT,≤ 0.25
23,ITTY,≤ 0.25
24,FDHV,≤ 0.25
25,TTPV,≤ 0.25
26,YTHV,≤ 0.25

row,Variant,enrichment ratio
1,YTQV,≤ 0.25
2,NVHV,≤ 0.25
3,TTIV,0.549
4,FSHV,≤ 0.25
5,TTHV,14.6
6,STQV,2.63
7,TTMV,28.9
8,FVHV,12.9
9,TTQV,16.2
10,SKAG,≤ 0.25
11,TMDC,≤ 0.25
12,CSSV,0.253
13,LKSK,≤ 0.25
14,QYAS,≤ 0.25
15,DYQS,≤ 0.25
16,HVFV,≤ 0.25
17,VSIQ,≤ 0.25
18,GGHV,≤ 0.25
19,RGHV,≤ 0.25
20,TGHV,16.1
21,YHQM,≤ 0.25
22,DRRP,≤ 0.25
23,ANSC,11.9
24,ANSK,≤ 0.25
25,AKSC,23.2
26,TKSC,5.09

row,Variant,enrichment ratio
1,ADSC,≤ 0.25
2,ARSC,≤ 0.25
3,VIHS,≤ 0.25
4,QISE,≤ 0.25
5,IIPR,≤ 0.25
6,TIIG,≤ 0.25
7,QQWT,≤ 0.25
8,QRWT,≤ 0.25
9,LCWT,≤ 0.25
10,QEWT,11.3
11,MPWT,≤ 0.25
12,QLWT,≤ 0.25
13,MKWT,≤ 0.25
14,TPWT,≤ 0.25
15,MEWT,34.7
16,TSWT,13.4
17,QIWT,20.8
18,MMWT,≤ 0.25
19,LESG,≤ 0.25
20,KRHA,≤ 0.25
21,DVYV,≤ 0.25
22,SDAE,≤ 0.25
23,YELP,≤ 0.25
24,EIRK,≤ 0.25
25,ESAA,≤ 0.25
26,EVKR,≤ 0.25

row,Variant,enrichment ratio
1,KHRA,≤ 0.25
2,IFHG,≤ 0.25
3,MCIH,≤ 0.25
4,FQWT,≤ 0.25
5,KEWT,≤ 0.25
6,VRWT,≤ 0.25
7,MRWT,≤ 0.25
8,YTWT,≤ 0.25
9,QGWT,36
10,NEWT,32
11,ITWT,≤ 0.25
12,FFWT,≤ 0.25
13,MQWT,21.2
14,DMWT,≤ 0.25
15,TTWT,15
16,NKIQ,≤ 0.25
17,ENRF,≤ 0.25
18,PLPI,≤ 0.25
19,WSFP,≤ 0.25
20,YDQD,≤ 0.25
21,VCTS,≤ 0.25
22,WTPD,≤ 0.25
23,SKDW,≤ 0.25

# — a collection of fitness landscapes (doi:10.1126/science.1257360)
